Test results from the supplement of paper PMC6555819.

Experiments:
Assay in all cases: PBM binding z-score (relative to random genomic background probes); higher = stronger binding; sequences stand for … in GC…GCGATTGACAGCGTAGAATGAAGG
[1] = test system: FXR:RXRa (NR concentration 270 nM, RXRa partner concentration 90 nM)
In short: (§1)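 Binding z-scores take random background probes as their reference. They come from custom Agilent 4×180K protein-binding microarrays incubated 1 h with ligand-free nuclear receptor dimers, with antibodies against each partner (one per run) detecting binding. Scanned fluorescence was regression-normalized.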

[2] = test system: LXRa:RXRa (NR concentration 270 nM, RXRa partner concentration 90 nM)
In short: as §1

[3] = test system: LXRa homodimer (NR concentration 270 nM)
In short: as §1

[4] = test system: LXRb:RXRa (NR concentration 270 nM, RXRa partner concentration 90 nM)
In short: as §1

[5] = test system: LXRb homodimer (NR concentration 270 nM)
In short: as §1

[6] = test system: PPARa:RXRa (NR concentration 270 nM, RXRa partner concentration 90 nM)
In short: as §1

[7] = test system: PPARg:RXRa (NR concentration 180 nM, RXRa partner concentration 90 nM)
In short: as §1

[8] = test system: PPARg:RXRa 270nM:90nM, anti-RXR (NR concentration 270 nM, RXRa partner concentration 90 nM)
In short: as §1

[9] = test system: PPARg:RXRa 30nM:10nM, anti-RXR (NR concentration 30 nM, RXRa partner concentration 10 nM)
In short: as §1

[10] = test system: PPARg:RXRa 90nM:30nM, anti-RXR (NR concentration 90 nM, RXRa partner concentration 30 nM)
In short: as §1

[11] = test system: PPARg:RXRa DBDmut IVT, anti-RXR (DBD mutation: RXRa K156A/R161A, NR concentration 270 nM, RXRa partner concentration 90 nM)
In short: as §1

[12] = test system: PPARg:RXRa IVT, anti-PPARg (NR concentration 270 nM, RXRa partner concentration 90 nM)
In short: as §1

[13] = test system: PPARg DBDmut:RXRa IVT, anti-PPARg (DBD mutation: PPARg1 K132A/R137A, NR concentration 270 nM, RXRa partner concentration 90 nM)
In short: as §1

[14] = test system: PPARg DBDmut IVT, anti-PPARg (DBD mutation: PPARg1 K132A/R137A, NR concentration 270 nM)
In short: as §1

[15] = test system: PPARg homodimer (NR concentration 180 nM)
In short: as §1

[16] = test system: PXR:RXRa (NR concentration 270 nM, RXRa partner concentration 90 nM)
In short: as §1

[17] = test system: PXR homodimer (NR concentration 270 nM)
In short: as §1

[18] = test system: RARa:RXR (NR concentration 270 nM, RXRa partner concentration 90 nM)
In short: as §1

[19] = test system: RARa homodimer (NR concentration 270 nM)
In short: as §1

[20] = test system: RARb:RXRa (NR concentration 270 nM, RXRa partner concentration 90 nM)
In short: as §1

Sequence | PBM binding z-score [1] | PBM binding z-score [2] | PBM binding z-score [3] | PBM binding z-score [4] | PBM binding z-score [5] | PBM binding z-score [6] | PBM binding z-score [7] | PBM binding z-score [8] | PBM binding z-score [9] | PBM binding z-score [10] | PBM binding z-score [11] | PBM binding z-score [12] | PBM binding z-score [13] | PBM binding z-score [14] | PBM binding z-score [15] | PBM binding z-score [16] | PBM binding z-score [17] | PBM binding z-score [18] | PBM binding z-score [19] | PBM binding z-score [20]
CCTATTAGTTGACCATAAGGGCAATCGAAGCTCG | 0.68 | 0.259 | 0.71 | 0.623 | 0.695 | 0.456 | 0.434 | 0.366 | 0.122 | 0.461 | 0.549 | 0.361 | 0.362 | 0.72 | 1.56 | 0.609 | 0.878 | 0.531 | 2.18 | 1.38
TCGAGTAGGTTAGTCGGGGCATTAAGCCAACATA | -0.0253 | -0.0214 | -0.347 | 0.387 | -0.774 | 0.728 | 0.0278 | 0.922 | 1.05 | 1.18 | 2.22 | 1.85 | -0.456 | 0.127 | 0.173 | 0.149 | -0.182 | 0.471 | -0.436 | 0.306
GTACCAAGGTGTATAGGTCGTTGATGAGTAGGCG | 0.26 | 0.421 | -0.0152 | 0.029 | -0.37 | 0.871 | 0.775 | 0.814 | 0.27 | 0.71 | 0.000885 | 0.719 | -0.0523 | 0.342 | 0.75 | 0.265 | 0.0316 | 0.833 | 0.17 | 0.755
GCTAGTTGTTCAGTAAAAGGTCACACACCGGTCG | 3.26 | 4.29 | 4.24 | 4.06 | 0.882 | 4.13 | 1.84 | 3.57 | 1.49 | 3.27 | 0.391 | 1.95 | 0.53 | 0.109 | 3.86 | 4.88 | 1.13 | 5.29 | 2.41 | 3.91
ATCTCTAGGTAAAGTTCAGTCAAAGATCGATAGA | 1.73 | 3.21 | 2.37 | 1.64 | 0.899 | 2.44 | 3.53 | 4.45 | 2.64 | 4.1 | 1.91 | 2.68 | 1.08 | 1.44 | 1.63 | 2.32 | 1.93 | 1.48 | 1.68 | 2.55
TCTGCTAGGTCAGTTGTTCAGCTAACGAGCTGCC | 0.697 | 0.0799 | -0.424 | 0.213 | 0.398 | 1 | -0.335 | 1.24 | 1.28 | 1.21 | 2.38 | 2.46 | -0.0117 | 0.257 | -0.0463 | 0.0123 | -1.04 | 0.419 | -1.19 | 3.15
TGTCAAAGTTCAAAGGTAACGTTAGTATCCACAC | 7.28 | 6.46 | 4.63 | 4.65 | 1.95 | 5.88 | 8.96 | 7.52 | 5.52 | 7.18 | 0.507 | 4.64 | 0.572 | 1.49 | 2.93 | 5.67 | 4.38 | 6.71 | 1.65 | 5.29
ATCCCTAGGTAACAAGTTCAGTGAAAGAGAGGAC | 0.484 | 0.833 | 0.361 | 0.843 | 0.823 | 0.724 | 0.555 | 0.236 | 0.0944 | 0.289 | 0.293 | 0.638 | 0.652 | 0.582 | 1.15 | 1.7 | 1.53 | 0.808 | 0.946 | 1.51
ATCTCTAGGTAACCAGGTTCAGTGAATGCCGAAC | 0.339 | 0.277 | 0.415 | 0.528 | 0.703 | 1.37 | 0.883 | 0.861 | 0.15 | 0.492 | 3.75 | 3.09 | 0.459 | 0.795 | 1.07 | 0.948 | 0.388 | 0.808 | 0.438 | 0.668
TCATATAGGTAAAGGTGTAAGTCGAACGATATGA | 0.564 | 0.266 | -0.224 | 0.356 | -0.187 | 1.81 | 3.01 | 3.83 | 4.04 | 4.1 | 3.51 | 3.04 | 1.38 | 0.989 | 0.612 | 0.127 | -0.297 | 0.259 | 0.411 | 0.413
TCAGACAGGTGAAGGTCACTCAGGTACGCAGTCG | 3.13 | 3.62 | 1.36 | 3.13 | 0.146 | 3.72 | 2.39 | 3.12 | 3.84 | 3.76 | 3.07 | 2.84 | 0.351 | 0.266 | 2.38 | 4.02 | 0.556 | 3.78 | 0.971 | 4.01
GCTGCTAGGTCAGGTGGGTCAGCTAACGGGTACG | 1.62 | 1.2 | -0.394 | 0.981 | -0.0608 | 2.34 | 1.65 | 1.61 | -0.279 | 0.851 | 2.85 | 3.22 | 0.103 | -0.61 | 1.05 | 1.28 | -0.409 | 1.66 | -0.0518 | 3.56
CGTCCAAGGCCAGCAGGTCAGTGAAAGCGACGTG | 0.378 | 0.0811 | -0.472 | -0.00321 | -1.05 | 0.83 | -0.215 | -0.182 | -0.911 | -0.203 | 0.153 | -0.0441 | -0.768 | -0.983 | 0.0229 | 0.29 | -0.389 | 0.692 | -1.23 | 2.36
CAAACTAGGTCAAGGTCAAAGTTGGTTTGTGCCA | 7 | 5.55 | 4.19 | 4.77 | 1.48 | 6.04 | 9.87 | 7.82 | 6.98 | 8.52 | 8.46 | 8.73 | 4.69 | 4.12 | 4.93 | 5.28 | 2.75 | 5.45 | 1.94 | 5.19
